Data from PubChem BioAssay (NCATS).
Records with an inconclusive call do not appear. The source made the active and inactive calls. Calls come from the whole dose curve; tested in HEK293 reporter line.

Assays:
[1] = qHTS for Inhibitors of the Functional Ribonucleoprotein Complex (vRNP) of Lassa (LASV) Arenavirus: LASV Primary Screen - GLuc reporter signal (AID 1347082); note: nearly all actives have a fitted effect of over 60% in size
[2] = qHTS for Inhibitors of the Functional Ribonucleoprotein Complex (vRNP) of Lassa (LASV) Arenavirus: Viability assay - alamar blue signal for LASV Primary Screen (AID 1347083); note: nearly all actives have a fitted effect of over 80% in size
[3] = qHTS for Inhibitors of the Functional Ribonucleoprotein Complex (vRNP) of Lymphocytic Choriomeningitis Arenaviruses (LCMV): Viability assay - alamar blue signal for LCMV Primary Screen (AID 1347085); note: nearly all actives have a fitted effect of over 80% in size

Measured: Potency
Note: series mostly up to about 57 µM.

O=c1cc(CO)occ1O
inactive: all assays above

COC(=O)C1=C(C)NC(C)=C(C(=O)O[C@@H]2CCCN(Cc3ccccc3)C2)[C@@H]1c1cccc([N+](=O)[O-])c1
inactive: all assays above

CCCCC(=O)O[C@]1(C(=O)CO)CC[C@H]2[C@@H]3CCC4=CC(=O)CC[C@]4(C)[C@H]3[C@@H](O)C[C@@]21C
inactive: all assays above

COc1ccc2[nH]c(S(=O)Cc3ncc(C)c(OC)c3C)nc2n1 (configuration not stated)
inactive: all assays above

C[C@H]1C[C@H]2[C@@H]3CCC4=CC(=O)C=C[C@]4(C)[C@H]3C(=O)C[C@]2(C)[C@@]1(O)C(=O)CO
inactive: all assays above

Nc1c2c(nc3ccccc13)CCCC2O (configuration not stated)
inactive: all assays above

NC(=O)CCCCC1CCSS1 (configuration not stated)
inactive: all assays above

CC1=C(C)C(=O)C(C(CCCCCC(=O)O)c2ccccc2)=C(C)C1=O (configuration not stated)
inactive: all assays above

Cc1ccc(Nc2c(F)cccc2Cl)c(CC(=O)O)c1
inactive: all assays above

OC(C#CCN1CCCC1)(c1ccccc1)c1ccccc1
inactive: all assays above

CCCCC[C@H](O)C=C[C@H]1[C@H](O)CC(=O)[C@H]1CC=CCCCC(=O)O
inactive: all assays above

Cc1ncc([N+](=O)[O-])n1C
inactive: all assays above

O=C(CCCN1CC=C(n2c(=O)[nH]c3ccccc32)CC1)c1ccc(F)cc1
inactive: all assays above

Oc1ccc(CCNCCCCCCNCCc2ccccc2)cc1O
inactive: all assays above
